The results in this text go back to paper PMC12864922, “TDP-43 directly inhibits mRNA accumulation in neurites through modulation of mRNA stability”.

The labels stand for the following.
B1: ENSMUSG00000031028.145|Tub (ssRNA)
RNA: GGGAGUUCUACAGUCCGACGAUCGCUUCGAUAUCCGCAUGCUAACAGGAUCUAGGUCACCAUUCAAGUAAUGGUAUGCUUCAGGAAGAAUGUCCUCUCUGGGAAGACUCAGCUCCCAUUAUUGCCAGCAUGCCAUGAUCAGUGAGGGCUGUGUGCCAUGCUUAGGGGGAUGGCGCAGGGUGAGGGGAGCAGAGGAUAUUUUAGGGCCACAAGAGCUCAGAGGUAGCGGACCUCUGUGUGGUUCACCAACAGCAAUGCUGAUCCCUGAGUAUAGGGCACAUGUCUCUUGGUUACCUCACUGGUUCUCUUGCGGUCGCACUAGUGUGGAAUUCUCGGGUGUCAAGG
B2: ENSMUSG00000061578.1426|Ksr2 (ssRNA)
RNA: GGGAGUUCUACAGUCCGACGAUCGCUUCGAUAUCCGCAUGCUACUCUUCCUUUUCCUUUUUAGAUCUGUCUUGCUCUCUGUCUCUCUCACUCAUUGCCAACAUGUUGCUGGGAAAGAAUAUUUGAUUUAGAUGCCAAUCAGGAAGGCAAGUAGGAUGGAUGGAUGAGUGAGUGGAUAGGUAGGUAUAUAAAUGGAUGGAUGGGUGAUGGAUGGGUAAAUGAAUGGAUAGGUAUGUGAAUGAAUGGAUGAUGGAUGAAUGGAUGGGUAGGUGGGUAGAUAGGUAUAUGAAUGAAUGGAUGAAUGCUCUUGCGGUCGCACUAGUGUGGAAUUCUCGGGUGUCAAGG
B3: ENSMUSG00000043670.185|Diras1|17:21;114:118;148:152;162:171;177:184;217:221;250:260 (ssRNA)
RNA: GGGAGUUCUACAGUCCGACGAUCGCUUCGAUAUCCGCAUGCUAGCCUCUUUGCUGGUCAACACAACUCUGGAGACUGUCCCCCAUGUCUGCCCUGAGUUACGGAGCCCCUGUGGUAUCUGCGAGACUGUCCAGGAGACUUGAGUGGCUCCUGGGCCACACACCCACCCAGAUGAGGGUGACUUAGAAUUCACACAUUAUGUGCCACACACACACGAUGGCACACACACUGUCUUGGGAUGGGGUGUUCUUGCACCACUUACACAUCUUAGUGAGACCACAGUGUAAGUGGCCCACACACACACCUCUUGCGGUCGCACUAGUGUGGAAUUCUCGGGUGUCAAGG
B4: ENSMUSG00000029028.10|Lrrc47 (ssRNA)
RNA: GGGAGUUCUACAGUCCGACGAUCGCUUCGAUAUCCGCAUGCUAGACGGACCUGAUCACCCUCCCUCCCCACGUGACUGUGGUCCGCUGACAGGCUCCUGUAGGUGUGGGUGUGCUGUAGGUGUCUGUGUGGGUGUGGGUGUGCUGUAGGUGUCUGUGUGGGUGUGGGUGUGCUAUAGGUAUCUGUGGGUGUGCUGUAGGUGUCUGUGUGGGUGUGCUGUAGGUGUCUGUGUAGGUGUGGGUGUGCUGUAGGUGUCUGUGUGGGUGUGCUAGGUGUCUGUAUAGGUGUGGGUGUGCUGUAGAUGCUCUUGCGGUCGCACUAGUGUGGAAUUCUCGGGUGUCAAGG
B5: ENSMUSG00000029028.9|Lrrc47 (ssRNA)
RNA: GGGAGUUCUACAGUCCGACGAUCGCUUCGAUAUCCGCAUGCUAAUCCAAGACGGACCUGAUCACCCUCCCUCCCCACGUGACUGUGGUCCGCUGACAGGCUCCUGUAGGUGUGGGUGUGCUGUAGGUGUCUGUGUGGGUGUGGGUGUGCUGUAGGUGUCUGUGUGGGUGUGGGUGUGCUAUAGGUAUCUGUGGGUGUGCUGUAGGUGUCUGUGUGGGUGUGCUGUAGGUGUCUGUGUAGGUGUGGGUGUGCUGUAGGUGUCUGUGUGGGUGUGCUAGGUGUCUGUAUAGGUGUGGGUGUGCUGCUCUUGCGGUCGCACUAGUGUGGAAUUCUCGGGUGUCAAGG
B6: ENSMUSG00000029028.8|Lrrc47 (ssRNA)
RNA: GGGAGUUCUACAGUCCGACGAUCGCUUCGAUAUCCGCAUGCUAGUACCCAUCCAAGACGGACCUGAUCACCCUCCCUCCCCACGUGACUGUGGUCCGCUGACAGGCUCCUGUAGGUGUGGGUGUGCUGUAGGUGUCUGUGUGGGUGUGGGUGUGCUGUAGGUGUCUGUGUGGGUGUGGGUGUGCUAUAGGUAUCUGUGGGUGUGCUGUAGGUGUCUGUGUGGGUGUGCUGUAGGUGUCUGUGUAGGUGUGGGUGUGCUGUAGGUGUCUGUGUGGGUGUGCUAGGUGUCUGUAUAGGUGUGGGUCUCUUGCGGUCGCACUAGUGUGGAAUUCUCGGGUGUCAAGG
B7: ENSMUSG00000029028.10|Lrrc47|60:64;66:70;82:87;89:93;95:99;111:116;118:122;124:128;145:149;161:166;168:172;184:188;191:195;197:201;213:218;220:224;241:245;247:2 … (ssRNA)
RNA: GGGAGUUCUACAGUCCGACGAUCGCUUCGAUAUCCGCAUGCUAGACGGACCUGAUCACCCUCCCUCCCCACGUGACUGUGGUCCGCUGACAGGCUCCUGUAGCACACGCACACCUGUAGGUGUCACACACGCACACGCACACCUGUAGGUGUCACACACGCACACGCACACCUAUAGGUAUCUGUGGCACACCUGUAGGUGUCACACACGCACACCUGUAGGUGUCACACAAGCACACGCACACCUGUAGGUGUCACACACGCACACCUAGGUGUCUGUAUAGCACACGCACACCUGUAGAUGCUCUUGCGGUCGCACUAGUGUGGAAUUCUCGGGUGUCAAGG
B8: ENSMUSG00000029028.7|Lrrc47 (ssRNA)
RNA: GGGAGUUCUACAGUCCGACGAUCGCUUCGAUAUCCGCAUGCUAGGUGGUGUACCCAUCCAAGACGGACCUGAUCACCCUCCCUCCCCACGUGACUGUGGUCCGCUGACAGGCUCCUGUAGGUGUGGGUGUGCUGUAGGUGUCUGUGUGGGUGUGGGUGUGCUGUAGGUGUCUGUGUGGGUGUGGGUGUGCUAUAGGUAUCUGUGGGUGUGCUGUAGGUGUCUGUGUGGGUGUGCUGUAGGUGUCUGUGUAGGUGUGGGUGUGCUGUAGGUGUCUGUGUGGGUGUGCUAGGUGUCUGUAUAGGUCUCUUGCGGUCGCACUAGUGUGGAAUUCUCGGGUGUCAAGG
B9: ENSMUSG00000029028.6|Lrrc47 (ssRNA)
RNA: GGGAGUUCUACAGUCCGACGAUCGCUUCGAUAUCCGCAUGCUACUUGAAGGUGGUGUACCCAUCCAAGACGGACCUGAUCACCCUCCCUCCCCACGUGACUGUGGUCCGCUGACAGGCUCCUGUAGGUGUGGGUGUGCUGUAGGUGUCUGUGUGGGUGUGGGUGUGCUGUAGGUGUCUGUGUGGGUGUGGGUGUGCUAUAGGUAUCUGUGGGUGUGCUGUAGGUGUCUGUGUGGGUGUGCUGUAGGUGUCUGUGUAGGUGUGGGUGUGCUGUAGGUGUCUGUGUGGGUGUGCUAGGUGUCUGUCUCUUGCGGUCGCACUAGUGUGGAAUUCUCGGGUGUCAAGG
B10: ENSMUSG00000031028.612|Tub|38:42 (ssRNA)
RNA: GGGAGUUCUACAGUCCGACGAUCGCUUCGAUAUCCGCAUGCUAUGAGCAGCUAGAGCAUUUGAGCAACCCAUGUAAUCUUACACAUUCCCUCCCUGUAAGAAGGCCUGUCAGAGCUUGCUGUAGGAGUUAGGGUAAAUGAAAGUUAGUCCUGGCUCUCAUCACCACCUUUCCUAGCUCAUCACUGUGCCUUCUUUCUUCCCUAAGAAAGACAAUGCACCCCUCUCUUCUGUUCUCCUGCCCCUUCGCCCCCACUGAGGUCCAGGUAGAGCAGAUGAGGCUGAAAUGUAGAGUGUUCUAUAGAGCUCUUGCGGUCGCACUAGUGUGGAAUUCUCGGGUGUCAAGG
B11: ENSMUSG00000043670.77|Diras1|85:90 (ssRNA)
RNA: GGGAGUUCUACAGUCCGACGAUCGCUUCGAUAUCCGCAUGCUAGGAUCUGAAAACAGGGACCUGGCUAAGGAACUGCUCAUCCCAGUCAGGCCCAGAGAGGUUACCUUGCCUCUCCAUCUCUGUCCCACACACCCCAGCCAUGCCCACUGUCCCUGUCCCUCACAUUCUAUCACUGUGACCUCUGGGGAGUGCCCAUUGACCUCAUCUUCCUUCACUAAUAUCUUAUUUCUUUCACCUGAUCCUGUCCUUUCCCCGUGACCUCUGACCUGUGGCCUUCCCUGGGUCCAGAACACCCCUGUCCUCUCUUGCGGUCGCACUAGUGUGGAAUUCUCGGGUGUCAAGG
B12: ENSMUSG00000090935.47|Synj2bp (ssRNA)
RNA: GGGAGUUCUACAGUCCGACGAUCGCUUCGAUAUCCGCAUGCUAGCGGGAUGUGCUGUGUCCCUGAGAGUACAGCACAGGGUAGGUAUUACCUGCACCUGGAUAUGGGACAGUAGGCUUUUACACUGUUCUUGUGAAUAGGUUUGUAAGCUUCAAAGUCUGCUUUACUUUAUCUUCUGUUAUGAUUGCCUUUGUCAGCAUAGGCAGGAGUCCUUUAGGAUUUCUGCCUAUCAGUAAAAGAAGUAUGUAACCCAAGUUCUACCUUCAGUGGAUUAAAGUUUCAUUAAGUGAAAAUGGAAAGAAAGCUCUUGCGGUCGCACUAGUGUGGAAUUCUCGGGUGUCAAGG
B13: ENSMUSG00000058297.314|Spock2 (ssRNA)
RNA: GGGAGUUCUACAGUCCGACGAUCGCUUCGAUAUCCGCAUGCUAGCUGAGGCUUCCAGGACAAAGCCCCAGUCUGGCUCUCCCCCAGCCUCUCAGGGGCACUGGCUGGUCACAUCCACUGAGUAUUGAUCGGUUGGACUUUAGGGAAGAGCCUCCUCCUUCCCAUUCCUUUCUGCCACCCUGGAAUGGCCACCUUAAUCGUCAUCUCCUCGGGGGGAAUACGGAAAUGUCACCAAGCUCCAUAAAGUGCUUCUCAUUCCACGACACAGUUCUGACUCUCCGGGUGACUGUCACCUGCUCCCAUCCUCUUGCGGUCGCACUAGUGUGGAAUUCUCGGGUGUCAAGG

Whole data set: some 9,900 sequences, median “r (bound/input frequency ratio)” near 0.7, cut for the highest 2% near 6.5. What follows is part of a selection rich in the highest values, with near analogues and random picks from the rest.

TDP-43, sequence (Q13148 whole entry): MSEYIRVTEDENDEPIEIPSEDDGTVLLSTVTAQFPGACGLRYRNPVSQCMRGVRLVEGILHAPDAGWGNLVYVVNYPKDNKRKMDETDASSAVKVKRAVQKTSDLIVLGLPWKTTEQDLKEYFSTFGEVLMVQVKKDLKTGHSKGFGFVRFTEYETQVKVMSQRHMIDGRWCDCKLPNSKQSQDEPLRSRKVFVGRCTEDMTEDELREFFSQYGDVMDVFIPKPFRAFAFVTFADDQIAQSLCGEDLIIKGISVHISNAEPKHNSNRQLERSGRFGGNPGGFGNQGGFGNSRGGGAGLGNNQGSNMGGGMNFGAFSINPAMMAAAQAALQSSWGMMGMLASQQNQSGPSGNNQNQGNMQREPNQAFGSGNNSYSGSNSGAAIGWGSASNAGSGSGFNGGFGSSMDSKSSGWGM

The assay deals with TDP-43 (Homo sapiens, UniProt Q13148 1-414). Put plainly: RNA Bind-n-Seq with designed 260-mer pool; 25 mM Tris-HCl, 150 mM KCl, 3 mM MgCl2, BSA (printed 500 mg/mL), 20 units/mL SUPERase IN; pH not stated; 500 nM RNA pool, 1 h, 4 C; TDP-43 5, 50, 500 nM; high values mean tight binding. To be noted: protein: recombinant; tags: SBP (GST cleaved off with PreScission; pGEX-GST-SBP). The procedure, abridged:
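An in vitro-transcribed pool of 260-nt 3′ UTR oligos (500 nM) was incubated for 1 h at 4 °C with recombinant SBP-tagged TDP-43 at 5, 50 or 500 nM held on streptavidin beads. The buffer contained 25 mM Tris-HCl, 150 mM KCl, 3 mM MgCl2, BSA and SUPERase IN. Biotin-eluted bound RNA was sequenced, and binding, R, is each oligo's normalized read abundance in the bound sample over that in input.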
For the molecule B1, the binding signal is 0.682 R (bound/input frequency ratio).
B2: the binding signal was 4.09 R (bound/input frequency ratio).
As for B3, the binding signal is 0.956 R (bound/input frequency ratio).
Take B4: the binding signal is 6.52 R (bound/input frequency ratio).
As to B5, the binding signal was 6.63 R (bound/input frequency ratio).
With B6, the binding signal is 5.96 R (bound/input frequency ratio).
For B7, the binding signal is 1.07 R (bound/input frequency ratio).
As to B8, the binding signal was 5.82 R (bound/input frequency ratio).
Regarding B9, the binding signal is 5.29 R (bound/input frequency ratio).
The value for B10 was 1.48 R (bound/input frequency ratio); that for B11 was 2.44 R (bound/input frequency ratio); that for B12 was 1.42 R (bound/input frequency ratio).
As for B13, the binding signal was 1.1 R (bound/input frequency ratio).
